# Screening results as filed in PubChem.
# SMN2 splice enh: enhancers of SMN2 splice variant expression; HEK293 SMN2-luciferase splicing reporter, luminescence, 30-36 h; Potency, µM (top dose mostly 46.1 µM), most hits filed as activators; AID 1458; 210,000 compounds, 2.8% hits; note: nearly all actives have a fitted effect of over 55% in size
#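 HEK293 cells carry an SMN2 minigene-luciferase reporter in which exon 7 inclusion puts luciferase in frame. Cells were seeded at 2000 cells/well, attached for 10-12 hours, then exposed to compounds for 30-36 hours at 37C before ONE-Glo luminescence.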
# ELG1 genotoxic: genotoxicity induction in ELG1-luciferase HEK293T cells; HEK293T ELG1-luciferase reporter, luminescence, 16 h; Potency, µM (doses to about 46 µM), most hits filed as activators; 330,000 compounds, 1.3% hits; note: nearly all actives have a fitted effect of over 60% in size
#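 Quantitative HTS format in 1536-well plates. HEK293T ELG1-luciferase reporter cells receive test compound and are incubated 16 hr at 37 °C, 5% CO2; ONE-Glo added, 30 min room temperature, then luminescence read.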
# FLuc modulator: inhibits or activates purified firefly luciferase, miR-21 counter-screen; purified FLuc, Km substrates, luminescence inhibition; 360,000 compounds, 6.9% hits; P08659; Potency, µM (doses to about 57.5 µM), hits mostly inhibitors; AID 588342; note: nearly all actives have a fitted effect of over 55% in size
# Target sequence (P08659 whole entry, looked up): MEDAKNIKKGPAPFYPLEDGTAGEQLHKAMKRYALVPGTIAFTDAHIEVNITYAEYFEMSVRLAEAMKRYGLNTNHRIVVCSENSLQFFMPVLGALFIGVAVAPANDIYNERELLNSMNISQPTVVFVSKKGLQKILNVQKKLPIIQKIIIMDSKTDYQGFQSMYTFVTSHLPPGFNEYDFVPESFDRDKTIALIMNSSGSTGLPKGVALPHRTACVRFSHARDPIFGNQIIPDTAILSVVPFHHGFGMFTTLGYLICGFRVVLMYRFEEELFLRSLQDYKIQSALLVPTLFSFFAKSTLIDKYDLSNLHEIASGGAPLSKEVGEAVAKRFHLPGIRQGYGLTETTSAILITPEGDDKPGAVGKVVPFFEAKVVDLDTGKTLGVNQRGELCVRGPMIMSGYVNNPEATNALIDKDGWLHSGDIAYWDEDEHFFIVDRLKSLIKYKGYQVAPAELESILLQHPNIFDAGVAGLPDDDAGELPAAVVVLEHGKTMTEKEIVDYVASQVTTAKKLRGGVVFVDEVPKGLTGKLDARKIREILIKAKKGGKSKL
#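 Purified P. pyralis luciferase, 10 nM final, with Km-level 10 uM D-luciferin and 10 uM ATP in 50 mM Tris acetate pH 7.5, 10 mM Mg acetate, 0.01% Tween-20, 0.05% BSA; 6-point qHTS titration about 60 µM downward; luminescence read.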
# NPC1 prom act: NPC1 promoter activation. Huh7 NPC1 promoter luciferase reporter, 24 h. Potency, µM (doses to about 9.22 µM), hits mostly activators. 320,000 compounds, 2.4% hits. AID 485313; note: nearly all actives have a fitted effect of over 60% in size
#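 Cells: Huh7 expressing luciferase under the NPC1 promoter, 1500/well. Seeded 2 h, compound added, incubated 24 h at 37 °C. Luciferase reagent, 10 min ambient, then luminescence.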
# ELG1 repair inh: blocks ELG1-dependent DNA repair in HEK293T cells. HEK293T ELG1-luciferase reporter, luminescence, 16 h; DNA damage induced by 5-fluorouridine. Potency, µM (highest dose often 46.1 µM), hits mostly inhibitors. 330,000 compounds, 2.3% hits; note: nearly all actives have a fitted effect of over 55% in size
#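 Luminescence from the luciferase reporter, measured 30 min after ONE-Glo reagent at room temperature, was the read-out. Beforehand, 2,000 cells per well were exposed for 16 hr at 37 °C to 5-fluorouridine together with compound or vehicle.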
# Rab9 prom act: Rab9 promoter activation. Huh7 Rab9 promoter-luciferase reporter, luminescence, 24 h. Potency, µM (highest dose often 9.22 µM), actives largely listed as activators. 320,000 compounds, 2.8% hits; note: nearly all actives have a fitted effect of over 60% in size
#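 Promoter activation is measured as luciferase luminescence in Huh7 cells stably transfected with a Rab9 promoter–luciferase construct, following 24 h compound exposure at 37 °C and 10 min reagent incubation at ambient temperature.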
# Numbers stand for hits; . = inactive; ? = inconclusive; / = not tested or not shown. This is a sample that favours compounds with a hit; in the whole collection about 9.2% have one here. Calls come from the whole dose curve; as a rule, active = well fitted curve in the direction sought with a large enough effect; inconclusive = small, poorly fitted or top-dose-only effect, or another doubt; inactive = no such curve, though single readings can be large; an effect the other way counts as inactive or inconclusive.
SMILES,SMN2 splice enh,ELG1 genotoxic,FLuc modulator,NPC1 prom act,ELG1 repair inh,Rab9 prom act
CCOC(=O)N1CCN(S(=O)(=O)c2ccc(C(=O)Nc3nc4ccccc4s3)cc2)CC1,.,.,.,.,.,.
COc1ccc(S(=O)(=O)N(C)c2ccc(C(=O)Nc3cccnc3)cc2)cc1OC,/,.,.,.,21µM,.
Cc1ccc(NC(=O)c2ccc3c(=O)n4c(nc3c2)CCC4)cc1F,/,?,/,3.2µM,?,2.5µM
Cc1noc(C)c1C(=O)N1CCC2(CCN(C(=O)Nc3ccccc3)CC2)CC1,.,/,/,/,/,/
COc1ccc2c(c1)c1c(c(=O)n(-c3cccc(Cl)c3)c(=O)n1CC(=O)N1CCCC1)n2C,/,/,.,/,/,/
O=C(O)c1ccc(Nc2cnc3ccccc3n2)cc1,.,?,13µM,?,?,2.8µM
Cc1nn(-c2ccccc2)c2c1C(c1ccco1)C(C#N)=C(N)O2 (stereo not given),.,.,13µM,.,?,.
Cc1cc(N2CCOCC2)nc2ccccc12,?,.,?,.,?,.
CC(=O)NC1C(=O)N(CCN2CCOCC2)c2ccc(C)cc21 (stereo not given),/,.,21µM,.,.,.
O=C(/C=C/c1ccco1)Nc1ccc2c(c1)OCO2,10µM,?,6µM,1.8µM,?,0.79µM
Cn1cnc2cc(NC(=O)c3cccs3)ccc21,/,?,17µM,?,?,2.8µM
Cc1ccnc(NC(=O)/C=C/c2cccs2)c1,4µM,?,3µM,0.63µM,?,0.63µM
C=CCc1cccc2cc(-c3nc4ccc(C(=O)O)cc4[nH]3)c(=O)oc12,/,/,0.426µM,/,/,/
O=C(Cc1ccccc1[N+](=O)[O-])NCc1ccc(Cl)cc1,20µM,?,16.9µM,?,?,?
O=C1CC(c2nc3ccccc3n2CCCOc2ccccc2)CN1c1ccc(F)cc1 (stereo not given),.,/,.,/,/,/
Cc1[nH]c2ccccc2c1/C=N/NC(=O)c1cccs1,?,?,26.9µM,.,?,.
O=C(N/N=C/c1c[nH]c2ccccc12)c1ccn[nH]1,.,.,21µM,.,?,?
COc1ccc(N2CCN(C(=O)CCCn3c(=S)[nH]c4cc5c(cc4c3=O)OCO5)CC2)cc1,.,.,.,.,21µM,.
CCCc1ccc(-c2ccc(C(=O)Oc3ccc(Br)cc3)cc2)nc1,.,/,.,/,/,/
N/C(=N\OC(=O)CC1CCCCC1)c1ccccn1,.,?,0.6µM,.,?,.
CCCc1ccc(-c2cc(N)n[nH]2)cc1,.,16µM,7.6µM,?,?,?
N#Cc1ccc(/C=C/C(=O)c2ccccc2)cc1,/,?,5.36µM,.,?,.
CN(C)c1cc(N/N=C/c2ccccc2C(F)(F)F)nc(N(C)C)n1,/,.,.,.,16µM,.
CCC(C)NC(=O)c1ccc2c(SCC(=O)O)c3c(nc2c1)CCCC3 (stereo not given),.,.,?,.,.,.
O=C(/C=C/c1cccc(Cl)c1)c1nc2ccccc2[nH]1,.,.,2.69µM,.,?,.
SMILES,SMN2 splice enh,ELG1 genotoxic,FLuc modulator,NPC1 prom act,ELG1 repair inh,Rab9 prom act
COc1cccc(-c2nc(COc3ccc(Cl)cc3Cl)no2)c1,/,.,15µM,.,.,.
Cc1cc(C)c2c(=O)cc(C(=O)Nc3sc4c(c3C(=O)NCc3ccco3)CCCC4)oc2c1,.,/,.,/,/,/
Cc1ccc(NC(=O)N2CCC(c3ccccc3)C2)cc1C (stereo not given),13µM,?,4.8µM,1.4µM,?,0.79µM
Cc1ccnc(NS(=O)(=O)c2ccc(NC(=O)CSc3nc(-c4ccccc4)cc(=O)[nH]3)cc2)n1,.,.,13µM,.,.,.
Cc1cc(=O)c2cc(C(=O)Nc3ccc(C)c(C)c3)ccc2[nH]1,/,/,.,/,/,/
CC(C)Nc1nc2c(-c3cccc(Br)c3)nnn2c2ccccc12,.,/,.,/,/,/
Cc1ccc(NS(=O)(=O)c2cccc(C(=O)N/N=C/c3ccc4c(c3)OCCO4)c2)c(C)c1,.,.,10.7µM,.,?,.
COCC(=O)Nc1ccc(C)c(Cl)c1,.,.,.,.,.,.
Cc1ccc(OCC(=O)Nc2ccc3nc(SCC(=O)N4CCCC4)sc3c2)cc1C,/,/,.,/,/,/
Cc1cc2c(cc1NS(=O)(=O)c1ccc(Br)cc1)n(C)c(=O)c(=O)n2C,/,/,.,/,/,/
CCN(CC)c1ccc(/C=N/NC(=O)c2cc(C)nc3ccccc23)cc1,/,.,?,.,.,.
COc1ccc(Cl)cc1NC(=O)CN1C(=O)CSc2ccc(S(=O)(=O)N3CCCC3)cc21,/,/,.,/,/,/
CCOC(=O)c1ccc(NC(=S)Nc2ccccn2)cc1,.,15µM,.,?,?,.
CCCCCCNCC1OCc2ccccc2CO1,.,.,.,.,.,.
O=C(CCCc1ccccc1)NC1CC(=O)N(c2ccc(F)cc2)C1 (stereo not given),/,/,.,/,/,/
O=C(CSC1=Nc2ccccc2N=C(c2ccc(F)cc2)C1)NCc1ccc(Cl)cc1,/,/,.,/,/,/
COc1ccc(NC(=O)c2ccc(OC(F)F)cc2)cc1Cl,11.2µM,?,2.69µM,2µM,?,2.51µM
Cc1ccc(S(=O)(=O)CC(=O)c2ccccc2)cc1,.,.,?,.,.,.
Cc1ccc(NC(=O)c2sc3ccccc3c2Cl)cc1,8.9µM,/,1.2µM,/,/,/
FC(F)c1nc2ccccc2[nH]1,/,.,.,.,.,.
O=C(NCc1ccco1)c1ccccc1-c1nc(-c2ccccc2)no1,.,.,27µM,.,?,.
COc1ccccc1CCc1nnc(CCC(=O)N(C)Cc2cccc3cnccc23)o1,/,.,12µM,4µM,?,2.8µM
CC1CCc2sc(C(=O)NNC(=S)NC3CC3)cc2C1 (stereo not given),/,.,.,?,?,1.12µM
COc1cccc(-c2sc3ccccc3c2-c2ccc(OCCN(C)C)cc2)c1,/,.,/,/,?,/
c1ccc(-c2nnc(SCCC3OCCCO3)o2)cc1,11µM,?,15µM,2.5µM,?,2.5µM
SMILES,SMN2 splice enh,ELG1 genotoxic,FLuc modulator,NPC1 prom act,ELG1 repair inh,Rab9 prom act
Cc1ccc(-c2nc(CS(=O)CC(=O)N3CCN(c4ccc(Cl)cc4)CC3)c(C)o2)cc1 (stereo not given),/,/,.,/,/,/
COc1ccccc1OCCCCn1c(C(C)O)nc2ccccc21 (stereo not given),/,.,.,.,?,.
Nc1ccccc1-c1ccccc1N,/,.,.,.,.,.
CC(C)c1cc(C(=O)Nc2ccc3c(c2)OCO3)no1,7.1µM,2.1µM,3.4µM,2.8µM,?,1.6µM
O=C(OCC(=O)N1CCCCC1)c1ccc2c(c1)C(=O)N(Cc1ccco1)C2=O,/,.,.,.,.,.
CCCc1c(O)nc(SC2CC(=O)N(c3ccc(OC)cc3)C2=O)[nH]c1=O (stereo not given),/,.,.,.,.,.
